This is an account of results in the supplement of paper PMC5940239.

A number with no mark means an inactive call.

The experiment has as its system Madurella mycetomatis MM55. Nature of the experiment: percent growth relative to solvent control; higher = less inhibition, active = 20 or less. The conditions noted are these: 100 µM; 7 days.
In the case of `Nc1ncnc2c1ncn2[C@@H]1O[C@H](COS(=O)(=O)NC(=O)c2ccccc2O)[C@@H](O)[C@H]1O`, the percent growth is 60.6%. As for `Nc1ncc(-c2cn[nH]c2)cc1-c1nc2cc(Cl)cnc2[nH]1`, the percent growth is 127%. `Nc1ccc2ncnc(Nc3ccc(OCc4cccc(F)c4)c(Cl)c3)c2c1`: the percent growth is 92.1%. For `Cn1ncc2c(N3CCOCC3)nc(NCCc3c[nH]c4ccccc34)nc21` the value was 37.3%. The result for `O=C(c1[nH]nc2c1CCCC2)N1CCN(Cc2ccc3c(c2)OCO3)CC1` reads 81.8%; that for `CC(C)n1ncc2c(C(=O)NCC(c3cccs3)N3CCOCC3)cc(-c3ccccc3)nc21` (stereo not drawn), 76%; that for `COCC(C)NC(=O)CSc1ncnc2sc(-c3ccccc3)cc12` (stereo not drawn), 64.9%.

In the case of `COc1cccc(OCC(=O)c2ccc(Br)cc2)c1`, the percent growth is 81.3%. For `Cc1cc(Nc2ccncc2)n2nc(C)c(-c3ccccc3Cl)c2n1`, the percent growth was 103%.

With `Cc1ccc(S(=O)(=O)n2cc(-c3ccnc(N)c3)c3cc(Br)cnc32)cc1`, the percent growth was 25.4%. As for `COc1ccc2nc(C)cc(OCC(=O)NCc3ccccc3)c2c1`, the percent growth is 83.4%. Regarding `Cn1ccnc1CNCCS(=O)(=O)c1cccc(Nc2ccc(-c3cccc(F)c3)cn2)c1`, the percent growth was 65.7%. As for `CCC(=O)Nc1ccccc1C(=O)Nc1ccccn1`, the percent growth was 62.5%.

Regarding `CC(C)N=c1cc2n(-c3ccc(Cl)cc3)c3ccccc3nc-2cc1Nc1ccc(Cl)cc1`, the percent growth was 105%. For `COc1ccc(-c2nn(C(C)C)c3ncnc(N)c23)cc1OC` the value was 22.9%; for `CCOc1ccc2cc(-c3nn(C(C)(C)C)c(N)c3C(N)=O)cnc2c1`, 98.2%; for `O=C(Nc1cccnc1)c1c(O)c2cccc3c2n(c1=O)CC3`, 85.3%. Take `Cc1nc(-c2ccccn2)nc(NCCc2ccc(S(C)(=O)=O)cc2)c1Cl`: the percent growth is 118%. The result for `Nc1ncnc2c1ncn2C[C@@H](O)[C@@H](O)C(=O)O` reads 134%; that for `COc1ccc(C2(C(=O)Nc3ccc(Br)cc3)CCCC2)cc1`, 56.2%.

In the case of `CCc1nc2ccc(Cl)cn2c1C(=O)NCc1ccc(N2CCC(c3ccc(OC(F)(F)F)cc3)CC2)cc1`, the percent growth was 126%.

For `COC(=O)c1c(NC(=O)c2cc3ccccc3oc2=O)sc2c1CCN(Cc1ccccc1)C2`, the percent growth is 111%. The result for `O=C(N[C@H](Cc1ccccc1)C(=O)Nc1ccccc1N1CCOCC1)c1cccs1` reads 36.5%.

`CC(C(=O)N1CCCC1)N1CCN(S(=O)(=O)c2ccc(C(C)(C)C)cc2)CC1` (stereo not drawn): the percent growth was 89.9%. The result for `CS(=O)(=O)Cc1nc2ccccc2oc1=O` reads 87.9%; that for `Clc1ccc(CCNc2cc(-c3ccccc3)nc3ncnn23)cc1`, 108%. For `COC(=O)c1cccc2oc(-c3cccc(OC)c3NC(=O)c3cc(-c4ccccc4)on3)nc12`, the percent growth was 123%. On to `CS(=O)(=O)N1CCC(Cn2nc(Cc3cccc4ccccc34)c3c(N)ncnc32)CC1`, for which the percent growth is 92.8%.

`O=C(NCCN1CCCC1)c1cc(NCCN2CCOCC2)nc2ccc(Cl)cc12`: the percent growth is 85.5%. On to `CC(=O)N1CCN(c2ccc(Oc3ccc(Cl)cc3O)cc2)CC1`, for which the percent growth was 102%.

Take `Cc1ccc(NC(=O)c2nc[nH]c2C(=O)Nc2nc3ccccc3[nH]2)c(C)c1`: the percent growth was 147%. As for `COc1cccc(NC(=O)c2c(NC(=O)c3cccnc3)sc3c2CCC3)c1`, the percent growth is 50.9%.

As for `CC(=O)NCC1CN(c2ccc(-c3ccc(CO)cc3)c(F)c2)C(=O)O1` (stereo not drawn), the percent growth is 112%. For `Cc1ccc(C(=O)Nc2ccc(S(=O)(=O)O)c3cc(S(=O)(=O)O)cc(S(=O)(=O)O)c23)cc1NC(=O)c1cccc(NC(=O)Nc2cccc(C(=O)Nc3cc(C(=O)Nc4ccc(S(=O)(=O)O)c5cc(S(=O)(=O)O)cc(S(=O)(=O)O)c45)ccc3C)c2)c1` the value was 141%; for `COc1ccc(-c2cncc3ccc(C(=O)NCCCn4ccnc4)nc23)cc1`, 109%; for `CCN(CC)S(=O)(=O)c1ccc(C(=O)Nc2cc(C)nn2-c2nc(C)c(C)c(=O)[nH]2)cc1`, 63%.

For the compound `COc1ccc(S(=O)(=O)Nc2ccc(CN3CCN(C(=O)c4cccc(C#N)c4)CC3)cc2)cc1`, the percent growth was 113%. The result for `CO[C@@H](C(=O)N1Cc2[nH]nc(NC(=O)c3ccc(N4CCN(C)CC4)cc3)c2C1)c1ccccc1` reads 157%.
